Bioassay records from PubChem.
NALP1 yeast inh: NALP1 inflammasome inhibitors in reconstituted yeast, colorimetric, S. cerevisiae, triplicate retest; hit rate 0.61% among 280,000; inhibition, % at 10 µM; S. cerevisiae NALP1/ASC/caspase-1 growth, X-gal OD620, 72 h; in the data active = inhibition mostly above about 24%, no sharp cut-off; inactive = mostly below about 32%
PfHsp90 yeast 2: growth inhibition of PfHsp90-expressing yeast, primary screen, antimalarial PfHsp90 inhibitor project, S. cerevisiae, BacTiter-Glo luminescence, single point, set 2; hit rate 0.32% among 310,000; inhibition, % at 9.4 µM; AID 504621, 2011; BacTiter-Glo ATP, 48 h; yeast lacking PDR1 and PDR3 efflux regulators;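 active = every replicate shows inhibition above about 80%, whatever the replicate mean, limit read from the data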
NALP3 yeast inh: NALP3 inflammasome inhibitors in reconstituted yeast, primary screen, luminescence, uHTS; AID 2825, 2010; hit rate 0.39% among 330,000; inhibition, % at 10 µM; Yeast reconstituted NLRP3/ASC/caspase-1, beta-gal luminescence, 24 h;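 active = inhibition of 50% or more; inactive = inhibition below 50%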
tim23-1 inh: growth inhibitors of tim23-1 mutant yeast, primary screen, luminescence, uHTS; S. cerevisiae tim23-1 growth, BacTiter-Glo luminescence, 24 h; inhibition, % at 20 µM; hit rate 1.3% among 330,000;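 active = growth inhibition of the mutant yeast at or above 50%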;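 also: temperature-sensitive mutant grown at 25 °C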
TIM10 inh: growth inhibitors of isogenic TIM10 control yeast, primary screen, counter-screen for tim10-1 yeast inhibitor project, luminescence, uHTS | S. cerevisiae TIM10 strain growth, BacTiter-Glo luminescence, 24 h | inhibition, % at 10 µM | hit rate 1.4% among 330,000;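 active = inhibition of 40% or more at the single tested concentration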;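 also: wild-type TIM10 isogenic control strain grown at permissive 25 °C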
tim10-1 inh: growth inhibitors of tim10-1 mutant yeast, primary screen, luminescence, uHTS. inhibition, % at 20 µM. S. cerevisiae tim10-1 ts strain growth, BacTiter-Glo, 24 h. AID 463190, 2010. hit rate 2.2% among 330,000;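 active = inhibition of at least 40%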;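 also: mutant grown at 25 °C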
Numbers stand for hits; i = inactive; nt = no result given. This is a sample that favours compounds with a hit; in the whole collection about 4.2% have one here.

SMILES	NALP1 yeast inh	PfHsp90 yeast 2	NALP3 yeast inh	tim23-1 inh	TIM10 inh	tim10-1 inh
COc1ccccc1N1CCN(C(=O)CCN2C(=O)c3cccc4cccc(c34)C2=O)CC1	45	i	i	i	i	i
Cc1cc(NC(=O)Nc2cccc(C(F)(F)F)c2)n(C)n1	31.7	i	i	i	i	i
O=C1CN(C(=O)COC(=O)CNS(=O)(=O)/C=C/c2ccccc2)c2ccccc2N1	34	i	i	i	i	i
Cc1noc(C)c1S(=O)(=O)N1CCC(C(=O)NC2CCN(Cc3ccccc3)CC2)CC1	39	nt	i	i	i	i
O=C(Nc1ccc(N2CCOCC2)cc1)C1CC(=O)N(c2ccc(F)cc2)C1 (stereo not given)	i	nt	i	i	i	i
CC1CCCCC1NC(=S)NC(=O)c1sc2ccccc2c1Cl (stereo not given)	i	i	i	i	i	i
CCCCn1cnc2c(c(-c3ccccc3)c(-c3ccccc3)n2Cc2ccco2)c1=N	i	nt	i	i	i	i
O=C1NC(=Nc2ccccc2)S/C1=C\c1cccn1-c1ccccc1	39	i	i	i	i	i
COc1ccc(-c2nc(SCc3ccccc3)n(C(=O)c3ccco3)n2)cc1	i	i	i	i	i	i
COc1ccccc1/C=N/NC(=O)c1nnn(-c2nonc2N)c1-c1cccs1	37	i	i	i	i	i
Cc1[nH]c2ccccc2c1NC(=O)CN1CCN(C(=O)c2ccco2)CC1	42	nt	i	i	i	i
CC/C(=N\NS(C)(=O)=O)c1ccccc1	44	nt	i	i	i	i
Nc1ccc2nc(SCC(=O)c3ccccc3)sc2c1	nt	i	i	i	i	i
CCC(C)(C)n1nnnc1C(c1cccnc1)N1CCC(Cc2ccccc2)CC1 (stereo not given)	i	83	i	i	i	i
C=C(C)C1CC=C(CN2CC(C)OC(C)C2)CC1 (stereo not given)	41	i	i	i	i	i
COc1cccc(-c2nnc3sc(-c4ccccc4)nn23)c1	i	nt	i	i	i	i
Cc1nc2c(O)cccc2cc1CO	36	i	i	i	i	i
CCOc1ccc(Oc2c(C)oc3cc(O)ccc3c2=O)cc1	24.8	i	i	i	i	i
Cc1ccc(OCCCCNC2CCCCC2)c(C)c1	44	i	i	i	i	i
CCN1CCN(c2cc(C)c3cc(NC(=O)c4ccccc4F)ccc3n2)CC1	37	nt	nt	nt	nt	nt
O=c1cc2oc3cc(O)c(O)cc3c(-c3ccccc3[N+](=O)[O-])c-2cc1O	i	83	i	i	i	i
Cc1cc(C)c2c(c1)/C(=N/NS(=O)(=O)c1ccc(Br)cc1)CCC2	38	i	i	i	i	i
COc1ccc2nc(-c3ccc(Cl)cc3)cc(C(=O)O)c2c1	i	i	i	i	i	i
O=C(CCNS(=O)(=O)c1ccccc1)NNC(=O)c1cccc(Cl)c1	nt	i	i	i	i	i
CC1(C)C(/C=C/C=C/C=C/C=C2\N(CCCCS(=O)(=O)O)c3ccc4ccccc4c3C2(C)C)=[N+](CCCCS(=O)(=O)[O-])c2ccc3ccccc3c21	nt	i	i	i	i	i
SMILES	NALP1 yeast inh	PfHsp90 yeast 2	NALP3 yeast inh	tim23-1 inh	TIM10 inh	tim10-1 inh
CCOC(=O)C1=C(C)Nc2[nH]c(=O)[nH]c(=O)c2C1c1cccs1 (stereo not given)	i	i	i	i	i	i
COc1cccc(-n2cnnn2)c1	nt	nt	i	i	i	i
COc1cc(/C=N/Nc2ccc(C(F)(F)F)cn2)cc(OC)c1O	i	i	i	i	i	i
O=C(NC1CCCCCC1)c1cc(S(=O)(=O)N2CCCCC2)ccc1N1CCOCC1	i	i	i	i	i	i
CC(=O)Nc1cccc(NC(=O)CSc2nc(=O)n(Cc3ccncc3)c3c2CCC3)c1	nt	i	i	i	i	i
S=C(c1ccc(-c2ccc(Cl)cc2)o1)N1CCCCC1	nt	i	i	i	i	i
Cc1ccc(-n2c(O)c(C=Nc3ccc4c(c3)OCO4)c3ccccc3c2=O)cc1C	i	i	i	i	i	i
CCCCCC1CCC(C(=O)O)CC1 (stereo not given)	27	nt	i	i	i	i
